Consider 15 compounds from PubChem BioAssay (EPA / NIEHS).

Calls of active or inactive are those of the source. How the source made its calls, unless noted: active means hit-call score of the fitted dose curve at least 0.9, where 1 is the maximum; inactive means score below 0.9.

Assay [1] deals with Peroxisome proliferator-activated receptor gamma (Homo sapiens) (UniProt P37231). Briefly: OT_PPARg_PPARgSRC1_1440: Odyssey Thera (OT) 24-hour Protein-Complementation Assay for Peroxisome Proliferator-activated Receptor Gamma/ SRC-1 Co-activator (AID 2283388; active means hit-call score of the fitted dose curve at least 0.9, where 1 is the maximum;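 further: nuclear to cytoplasmic ratio of reconstituted Venus YFP fluorescence in fixed imaged cells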). The method, boiled down:
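Readout: nuclear-to-cytoplasmic 488 nm fluorescence ratio, ≥350 cells per image, 8 images per well, after 24 h compound exposure of HEK293T expressing PPARg/SRC-1 split-YFP fusions. Activity fitted in positive direction against DMSO.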

Assay [2] is described as follows: CEETOX_H295R_11DCORT: CeeTox H295R High-throughput Steroidogenesis Assay for 11-Deoxycortisol (11DCORT) (AID 2283432). To be noted: actives raise or lower the signal. The method, boiled down: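 H295R cells; 10 uM forskolin prestim 48 h; compound in 0.1% DMSO 48 h; media extracted with MTBE; 11-deoxycortisol by LC-MS/MS, 7-point standard curve; gain/loss vs DMSO baseline; viability by MTT in same wells.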

Assay [3] is described as follows: CEETOX_H295R_OHPREG: CeeTox H295R High-throughput Steroidogenesis Assay for OH-Pregnenolone (OHPREG) (AID 2283434). To be noted: actives raise or lower the signal. The method, boiled down: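 Secreted 17alpha-hydroxypregnenolone measured by HPLC-MS/MS after liquid-liquid extraction. Human adrenal H295R cells received 48 h forskolin (10 uM) stimulation before 48 h chemical exposure at 0.1% final DMSO; MTT viability in same wells; bidirectional fit against DMSO.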

The nature of assay [4]: CEETOX_H295R_OHPROG: CeeTox H295R High-throughput Steroidogenesis Assay for OH-Progesterone (OHPROG) (AID 2283435).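 On AC50: 17alpha-hydroxyprogesterone secreted into medium measured by HPLC-MS/MS.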 The following applies: actives raise or lower the signal. The gist of the method: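 Medium steroid levels read by LC-MS/MS after 48 h chemical treatment (0.1% DMSO) of human adrenal H295R cells that had been forskolin-primed (10 uM, 48 h). Gain or loss fitted against DMSO; MTT cytotoxicity checked per well.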

Assay [5] can be described thus: CEETOX_H295R_CORTIC: CeeTox H295R High-throughput Steroidogenesis Assay for Corticosterone (CORTIC) (AID 2283437). The following applies: actives raise or lower the signal. The gist of the method:
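Medium corticosterone was quantified by tandem mass spectrometry following 48 hours of chemical exposure (0.1% DMSO) in human H295R cells previously stimulated 48 hours with 10 uM forskolin. Viability checked by MTT; chemicals diluted and retested when viability fell below 70%.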

Assay [6] can be described thus: CEETOX_H295R_DOC: CeeTox H295R High-throughput Steroidogenesis Assay for DOC (AID 2283439). To be noted: actives raise or lower the signal. The gist of the method:
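11-Deoxycorticosterone quantified in medium by MTBE extraction and HPLC-MS/MS after 48 h chemical exposure (0.1% DMSO) of forskolin-primed (10 uM, 48 h) H295R cells. Same-well MTT viability; data fitted bidirectionally against DMSO.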

Assay [7] is described as follows: CEETOX_H295R_PROG: CeeTox H295R High-throughput Steroidogenesis Assay for Progesterone (PROG) (AID 2283442).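 On AC50: human H295R adrenal cells primed with 10 µM forskolin before dosing.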 The following applies: actives raise or lower the signal. The method, boiled down: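 Progesterone read-out: HPLC-MS/MS on MTBE extracts of conditioned medium after 48 h chemical exposure of forskolin-primed (10 uM, 48 h) H295R cells. Gain or loss of signal was fitted relative to DMSO baseline.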

Read-out in assay [8]: Tumor necrosis factor receptor superfamily member 6 (Homo sapiens) (UniProt P25445)
The experiment in a line: LTEA_HepaRG_FAS: Life Technologies and Expression Analysis (LTEA) Assay for Fas cell surface death receptor (FAS) using HepaRG (AID 2283447). The following applies: mRNA level, 48 h; actives raise or lower the signal. The method, boiled down: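 FAS transcript level was measured by TaqMan qRT-PCR against three housekeeping genes after 48 h chemical exposure. Cells were HepaRG, 0.5% DMSO vehicle, with a top concentration of 100 uM and half-log dilutions over eight points, in duplicate.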

Read-out in assay [9]: Fatty acid synthase (Homo sapiens) (UniProt P49327)
Briefly: LTEA_HepaRG_FASN: Life Technologies and Expression Analysis (LTEA) Assay for Fatty Acid Synthase (FASN) using HepaRG (AID 2283448). The following applies: mRNA level, 48 h; actives raise or lower the signal. The gist of the method: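 FASN transcript measured by TaqMan qRT-PCR, normalised to three housekeeping genes, after 48 h chemical exposure of HepaRG cells. Eight-point half-log series from 100 uM in 0.5% DMSO, duplicates; gain or loss fitted against vehicle.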

Read-out in assay [10]: Cyclin Dependent Kinase Inhibitor 1A (CDKN1A), CDKN1A (gene 1026)
Briefly: LTEA_HepaRG_CDKN1A: Life Technologies and Expression Analysis (LTEA) Assay for Cyclin Dependent Kinase Inhibitor 1A (CDKN1A) using HepaRG (AID 2283450). The following applies: mRNA level, 48 h; actives raise or lower the signal. The method, boiled down: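 HepaRG, 48 h dosing, 8-pt half-log series from 100 uM top, 0.5% DMSO vehicle, duplicates. Readout: TaqMan qRT-PCR of CDKN1A transcript, housekeeping-normalized (ACTB, GAPDH, POLR2A). Up/down curve fit relative to DMSO.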

Read-out in assay [11]: Cyclin D1 (CCND1), CCND1 (gene 595)
Briefly: LTEA_HepaRG_CCND1: Life Technologies and Expression Analysis (LTEA) Assay for Cyclin D1 (CCND1) using HepaRG (AID 2283451). The following applies: mRNA level, 48 h; actives raise or lower the signal. The gist of the method:
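qRT-PCR (Fluidigm 96.96 array) read-out of transcript level, housekeeping-normalized (ACTB/GAPDH/POLR2A). HepaRG cells, 48 h chemical exposure, 8-point half-log series from 100 uM, 0.5% DMSO vehicle; gain or loss relative to DMSO baseline.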

Read-out in assay [12]: catalase (CAT), CAT (gene 847)
Briefly: LTEA_HepaRG_CAT: Life Technologies and Expression Analysis (LTEA) Assay for catalase (CAT) using HepaRG (AID 2283452). The following applies: mRNA level, 48 h; actives raise or lower the signal. The method, boiled down:
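Expression of CAT was quantified by TaqMan qRT-PCR with ACTB/GAPDH/POLR2A normalization after 48 h chemical exposure of HepaRG. Eight-point half-log series, top 100 uM, in 0.5% DMSO; gain or loss fitted against vehicle.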

Read-out in assay [13]: flavin-containing dimethylaniline monooxygenases 3 (FMO3), FMO3 (gene 2328)
Briefly: LTEA_HepaRG_FMO3: Life Technologies and Expression Analysis (LTEA) Assay for flavin-containing dimethylaniline monooxygenases 3 (FMO3) using HepaRG (AID 2283453). The following applies: mRNA level, 48 h; actives raise or lower the signal. The method, boiled down:
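FMO3 transcript quantified by TaqMan qRT-PCR against three housekeeping genes after 48 h chemical exposure of HepaRG cells. Eight-point half-log series, top 100 uM, 0.5% DMSO vehicle; phenobarbital 1mM induction control; up- or down-regulation fitted.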

Read-out in assay [14]: Cytochrome P450 (CYP1A1), CYP1A1 (gene 1543)
Briefly: LTEA_HepaRG_CYP1A1: Life Technologies and Expression Analysis (LTEA) Assay for Cytochrome P450 (CYP1A1) using HepaRG (AID 2283454). The following applies: mRNA level, 48 h; actives raise or lower the signal. The gist of the method: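 qRT-PCR read-out: CYP1A1 transcript normalized to three housekeeping genes, fitted bidirectionally against 0.5% DMSO vehicle baseline. Human HepaRG cells, 48 h chemical exposure, 8-point half-log series topping at 100 uM.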

Read-out in assay [15]: CFLAR gene, CFLAR (gene 8837)
The experiment in a line: LTEA_HepaRG_CFLAR: Life Technologies and Expression Analysis (LTEA) Assay for CFLAR gene using HepaRG (AID 2283455). To be noted: mRNA level, 48 h; actives raise or lower the signal. The method, boiled down:
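Transcript level by qRT-PCR (normalized to ACTB, GAPDH and POLR2A) after 48 h chemical exposure of HepaRG cells, top concentration 100 uM with half-log steps, 0.5% DMSO vehicle, duplicates; fitted bidirectionally against DMSO baseline.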

Read-out in assay [16]: Forkhead box O1 (FOXO1), FOXO1 (gene 2308)
Briefly: LTEA_HepaRG_FOXO1: Life Technologies and Expression Analysis (LTEA) Assay for Forkhead box O1 (FOXO1) using HepaRG (AID 2283456). The following applies: mRNA level, 48 h; actives raise or lower the signal. The gist of the method:
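FOXO1 transcript quantified by qRT-PCR after 48 h chemical exposure (top 100 uM, half-log steps, 0.5% DMSO) of HepaRG cells, housekeeping-normalized (ACTB/GAPDH/POLR2A). Changes fitted in both directions relative to vehicle.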

Assay [17] is described as follows: CEETOX_H295R_ANDR: CeeTox H295R High-throughput Steroidogenesis Assay for Androstenedione (ANDR) (AID 2283436). The following applies: actives raise or lower the signal. The gist of the method:
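Medium from 48 h chemical-treated H295R adrenal cells was extracted with MTBE and androstenedione measured by LC-MS/MS. Activity was fit in both directions relative to DMSO. Cytotoxic concentrations were re-tested after dilution until MTT viability reached ≥70%.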

Assay [18] is described as follows: CEETOX_H295R_TESTO: CeeTox H295R High-throughput Steroidogenesis Assay for Testosterone (TESTO) (AID 2283457). To be noted: actives raise or lower the signal. The method, boiled down: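 Readout: testosterone quantified by HPLC-MS/MS (C18, ESI positive) after MTBE liquid-liquid extraction of culture medium. Cells were H295R, 48 h chemical exposure per OECD 456 with modifications. Gain or loss of signal fitted relative to DMSO.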

Peroxisome proliferator-activated receptor gamma (Homo sapiens), sequence (P37231 whole entry, looked up, the tested form may be a part): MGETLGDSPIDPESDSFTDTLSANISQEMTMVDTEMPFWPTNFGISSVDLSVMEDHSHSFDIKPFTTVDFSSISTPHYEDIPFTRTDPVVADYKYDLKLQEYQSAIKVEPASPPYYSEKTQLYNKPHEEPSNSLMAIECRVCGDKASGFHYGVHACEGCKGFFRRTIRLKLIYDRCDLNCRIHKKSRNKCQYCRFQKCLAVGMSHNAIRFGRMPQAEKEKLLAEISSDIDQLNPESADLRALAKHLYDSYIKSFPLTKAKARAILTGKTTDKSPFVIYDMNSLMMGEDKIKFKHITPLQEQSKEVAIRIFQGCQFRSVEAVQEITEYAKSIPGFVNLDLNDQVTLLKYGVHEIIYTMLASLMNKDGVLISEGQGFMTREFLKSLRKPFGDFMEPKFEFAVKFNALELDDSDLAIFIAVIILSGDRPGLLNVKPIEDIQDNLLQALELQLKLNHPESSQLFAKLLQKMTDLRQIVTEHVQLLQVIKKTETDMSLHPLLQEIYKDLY
Fatty acid synthase (Homo sapiens), sequence (P49327 whole entry, looked up): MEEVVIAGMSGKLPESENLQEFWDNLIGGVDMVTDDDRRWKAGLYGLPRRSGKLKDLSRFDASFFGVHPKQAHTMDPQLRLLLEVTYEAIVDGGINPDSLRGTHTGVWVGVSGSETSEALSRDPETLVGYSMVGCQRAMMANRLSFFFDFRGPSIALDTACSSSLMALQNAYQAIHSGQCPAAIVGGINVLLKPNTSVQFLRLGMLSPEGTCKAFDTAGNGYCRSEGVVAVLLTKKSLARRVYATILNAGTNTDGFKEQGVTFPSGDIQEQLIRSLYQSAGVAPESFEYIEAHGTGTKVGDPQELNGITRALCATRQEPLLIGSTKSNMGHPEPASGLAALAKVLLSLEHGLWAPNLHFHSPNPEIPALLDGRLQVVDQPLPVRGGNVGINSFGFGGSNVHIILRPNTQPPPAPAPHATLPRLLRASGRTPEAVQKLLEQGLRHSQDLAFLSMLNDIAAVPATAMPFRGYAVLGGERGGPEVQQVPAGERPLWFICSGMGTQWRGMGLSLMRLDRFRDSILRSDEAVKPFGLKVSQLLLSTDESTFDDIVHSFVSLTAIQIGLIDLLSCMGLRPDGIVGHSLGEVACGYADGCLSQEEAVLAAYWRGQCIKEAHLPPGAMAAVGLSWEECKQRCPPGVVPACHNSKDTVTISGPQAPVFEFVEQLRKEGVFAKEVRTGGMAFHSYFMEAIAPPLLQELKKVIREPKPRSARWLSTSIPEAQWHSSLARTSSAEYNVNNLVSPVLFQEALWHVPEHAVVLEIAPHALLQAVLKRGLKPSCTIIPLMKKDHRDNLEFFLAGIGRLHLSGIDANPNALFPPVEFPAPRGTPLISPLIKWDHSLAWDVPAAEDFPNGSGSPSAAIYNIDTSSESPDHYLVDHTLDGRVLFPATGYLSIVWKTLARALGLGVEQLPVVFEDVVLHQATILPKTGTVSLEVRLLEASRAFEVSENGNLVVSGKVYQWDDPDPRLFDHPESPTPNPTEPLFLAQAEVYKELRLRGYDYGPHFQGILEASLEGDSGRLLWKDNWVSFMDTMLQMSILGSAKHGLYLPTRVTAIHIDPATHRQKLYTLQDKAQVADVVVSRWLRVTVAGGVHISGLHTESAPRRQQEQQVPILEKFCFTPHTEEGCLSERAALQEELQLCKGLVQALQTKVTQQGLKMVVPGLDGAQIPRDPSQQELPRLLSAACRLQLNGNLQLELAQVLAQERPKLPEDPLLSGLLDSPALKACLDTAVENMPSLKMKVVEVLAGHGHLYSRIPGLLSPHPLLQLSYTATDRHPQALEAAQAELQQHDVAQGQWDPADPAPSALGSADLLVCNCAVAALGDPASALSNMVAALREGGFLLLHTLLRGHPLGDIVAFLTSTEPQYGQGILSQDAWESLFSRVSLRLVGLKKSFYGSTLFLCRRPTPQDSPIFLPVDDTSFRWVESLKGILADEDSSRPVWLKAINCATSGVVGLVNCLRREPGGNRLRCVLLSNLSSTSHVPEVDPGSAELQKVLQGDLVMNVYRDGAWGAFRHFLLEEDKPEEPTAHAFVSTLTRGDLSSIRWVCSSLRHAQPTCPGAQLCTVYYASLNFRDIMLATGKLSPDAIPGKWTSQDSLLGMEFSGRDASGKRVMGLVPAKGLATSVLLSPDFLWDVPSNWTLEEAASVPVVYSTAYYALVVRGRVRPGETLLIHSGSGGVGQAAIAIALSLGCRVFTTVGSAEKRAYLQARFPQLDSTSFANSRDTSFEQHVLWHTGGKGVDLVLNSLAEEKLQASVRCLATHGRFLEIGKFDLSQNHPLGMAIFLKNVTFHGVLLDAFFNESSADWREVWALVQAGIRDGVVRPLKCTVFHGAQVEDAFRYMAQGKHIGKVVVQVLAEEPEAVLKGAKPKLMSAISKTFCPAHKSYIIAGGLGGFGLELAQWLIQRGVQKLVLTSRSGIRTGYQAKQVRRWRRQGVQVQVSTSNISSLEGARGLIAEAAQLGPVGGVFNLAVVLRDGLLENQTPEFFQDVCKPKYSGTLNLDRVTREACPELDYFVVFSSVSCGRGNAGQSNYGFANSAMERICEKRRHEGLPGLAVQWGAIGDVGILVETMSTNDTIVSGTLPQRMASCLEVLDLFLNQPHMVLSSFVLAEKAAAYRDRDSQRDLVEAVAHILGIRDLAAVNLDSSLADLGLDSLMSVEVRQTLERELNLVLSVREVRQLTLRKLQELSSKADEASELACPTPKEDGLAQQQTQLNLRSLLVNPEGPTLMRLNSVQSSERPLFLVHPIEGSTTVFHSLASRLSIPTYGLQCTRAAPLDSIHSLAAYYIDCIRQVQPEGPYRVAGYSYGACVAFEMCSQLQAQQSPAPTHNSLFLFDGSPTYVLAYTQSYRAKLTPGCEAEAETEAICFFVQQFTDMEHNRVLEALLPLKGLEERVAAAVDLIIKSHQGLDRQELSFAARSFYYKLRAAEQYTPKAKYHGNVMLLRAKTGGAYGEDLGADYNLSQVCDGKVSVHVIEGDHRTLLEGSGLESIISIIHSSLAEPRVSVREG

For `CCc1cc(C(C)(C)C)c(O)c(C(C)(C)C)c1`, the compound was called inactive in [1], in [2], in assay [3], in assay [4], in [5] and in assay [6]. Moreover, the compound was classed as inactive in assay [7].
Usually AC50 stands for the concentration at which the activity in the assay is half-maximal. With `Cc1cc(=O)oc2cc(N(C)C)ccc12`, the result in assay [1], in assay [2], in assay [5], in assay [6] and in assay [7] was inactive. In addition, the figures for the AC50 in assay [3] and in [4] were 45.6 µM (active) and 50 µM (active), respectively.
As to `CCOc1ccc(N=Nc2ccc(C=Cc3ccc(N=Nc4ccc(OCC)cc4)cc3S(=O)(=O)O)c(S(=O)(=O)O)c2)cc1`, in assay [1], the outcome was inactive.
For the compound `CS(=O)(=O)OCCCCOS(C)(=O)=O`, the result in [1], in assay [8], in [9], in [10], in [11] and in assay [12] was inactive. For the same compound, the compound was classed as inactive in assay [13], in [14], in assay [15] and in [16].
Turning to `OCC#CCO`, the result in assay [1] was inactive.
For the compound `O=C1OC[C@H](Cc2cccc(O)c2)[C@H]1Cc1cccc(O)c1`, the compound was called inactive in assay [1].
For the compound `COc1ccc(N=Nc2cc(C)c(N=Nc3ccc(S(=O)(=O)O)cc3)cc2OC)cc1`, the compound was called inactive in assay [1], in assay [2], in assay [3], in [5] and in assay [6]. In addition, the AC50 in assay [4] was 34.6 µM (active); in [7], 50 µM (active).
Turning to `CCCCCCCCCCCCCCN(CCO)CCO`, the compound was classed as inactive in assay [1].
For `O=c1c(O)c(-c2ccc(O)cc2)oc2cc(O)cc(O)c12`, the outcome in assay [1] was inactive.
Take `CC1(C)C(=O)N(Cl)C(=O)N1Br`: the outcome in assay [1], in assay [2], in assay [4], in [5], in assay [6] and in assay [7] was inactive.
`OCCc1ccccc1`: the call in assay [1] was inactive.
Turning to `COC(=O)c1ccc(C)cc1C1=NC(C)(C(C)C)C(=O)N1` (stereo not given) (tested in a mixture with another compound), in assay [1], the compound was classed as inactive.
Turning to `CCCCCCCCCC(=O)OC`, in assay [1], the compound was called inactive.
Consider `C=C(C)[C@@H]1CC=C(C)C(=O)C1`, for which, in assay [1], the compound was called inactive.
`CCOC(=O)[C@@H](C)Oc1ccc(Oc2nc3ccc(Cl)cc3o2)cc1`: the outcome in [1], in [2], in assay [3], in [17], in assay [5] and in assay [18] was inactive. The AC50 in assay [4] was 10.1 µM (active); in [6], 22.8 µM (active); in assay [7] it was 25.7 µM (active).
